These results are taken from PubChem BioAssay (Tox21).

Results filed as inconclusive are left out. A call without a number means that no potency is given here. Values without a mark were called inactive. Calls of active or inactive are those of the source. Calls come from the whole dose curve.
Potency is the fitted concentration of half-maximal effect.

The assay deals with Acetylcholinesterase (Homo sapiens) (UniProt P22303). The assay can be described thus: Acetylcholinesterase (AChE) small molecule antagonists: fluorescence cell-based qHTS assay (AID 1347398). Note: nearly all actives have a fitted effect of over 50% in size. The conditions noted are these: SH-SY5Y cells; Potency: AChE activity; outcome: AChE activity; series mostly up to 115 µM. The method in brief: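 Cellular AChE inhibition: SH-SY5Y cells treated with test chemical for 30 min at 37 C, then acetylthiocholine hydrolysis followed over 40 min at room temperature via thiocholine-reactive Thiolite Green fluorescence (490/520 nm).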
Chain of Acetylcholinesterase (Homo sapiens) (P22303 whole entry, looked up): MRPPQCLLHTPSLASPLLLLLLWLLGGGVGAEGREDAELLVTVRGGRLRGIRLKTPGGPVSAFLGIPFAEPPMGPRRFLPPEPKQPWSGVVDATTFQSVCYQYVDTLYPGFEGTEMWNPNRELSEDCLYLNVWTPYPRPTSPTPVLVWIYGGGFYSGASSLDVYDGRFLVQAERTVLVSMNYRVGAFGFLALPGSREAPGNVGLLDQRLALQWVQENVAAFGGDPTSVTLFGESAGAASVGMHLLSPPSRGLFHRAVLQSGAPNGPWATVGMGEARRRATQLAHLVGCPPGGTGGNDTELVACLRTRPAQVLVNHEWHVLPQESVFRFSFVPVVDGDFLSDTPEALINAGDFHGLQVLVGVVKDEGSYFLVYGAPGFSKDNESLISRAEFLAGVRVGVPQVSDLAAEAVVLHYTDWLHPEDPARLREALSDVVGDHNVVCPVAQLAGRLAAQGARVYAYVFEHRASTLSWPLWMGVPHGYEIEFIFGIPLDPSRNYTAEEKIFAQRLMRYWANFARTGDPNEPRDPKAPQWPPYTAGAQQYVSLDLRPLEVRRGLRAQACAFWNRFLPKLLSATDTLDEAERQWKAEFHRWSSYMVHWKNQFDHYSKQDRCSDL
As to `COCCOCCOC`, the Potency entry was “inactive”.
Regarding `OC1(c2ccc(Cl)c(C(F)(F)F)c2)CCN(CCCC(c2ccc(F)cc2)c2ccc(F)cc2)CC1`, the Potency result is “inactive”.
The same measure, in the same setting: the result for `Cc1occc1SSc1ccoc1C` reads “inactive”.
For the compound `c1cc(-c2ccncc2)ccn1`, the Potency entry was “inactive”.
Turning to `O=P(c1ccccc1)(c1ccccc1)c1ccccc1`, the Potency result is “inactive”.
Turning to `C/C=C(C)/C=C/C=C(C)C`, the Potency result was “inactive”.
Still for that read-out and setting: the result for `CCO/C([O-])=N/c1c[n+](N2CCOCC2)no1` reads “inactive”.
In the case of `O=C(OCCOCCOC(=O)c1ccccc1)c1ccccc1`, the Potency result was “inactive”.
Regarding `Clc1cc(Cl)c(Cl)c(Cl)c1Cl`, the Potency result was “inactive”.
With `Oc1ccc(Cc2ccccc2O)cc1`, the Potency result was “inactive”.
For `Cc1ccc(S(=O)(=O)NC(=O)NN2CCCCCC2)cc1`, the Potency entry was “inactive”.
Take `CC1(C)COCN1`: the Potency result is “inactive”.
For `CC(=O)Nc1ccc(C(=O)O)cc1`, the Potency entry was “inactive”.
For the compound `CCC(COC(=O)CCS)(COC(=O)CCS)COC(=O)CCS`, the Potency result was “inactive”.
Regarding `O=C(Cl)c1c(Cl)c(Cl)c(C(=O)Cl)c(Cl)c1Cl`, the Potency entry was “inactive”.
In the case of `COc1ccc(C(=O)c2ccc(C)cc2)c(O)c1`, the Potency result was “inactive”.
Take `O=C(O)c1cc(C(=O)O)cc(C(=O)O)c1`: the Potency result was “inactive”.
On to `NC(=O)c1ccccc1N`, for which the Potency result was “inactive”.
As for `OC1CCCC1`, the Potency entry was “inactive”.
Consider `CC(C)(Oc1ccc(Cl)cc1)C(=O)OCCCOC(=O)C(C)(C)Oc1ccc(Cl)cc1`, for which the Potency result was “inactive”.
For the compound `CC(C)N=C=NC(C)C`, the Potency entry was “inactive”.
As for `CCCCN(CCCC)C(=O)N(CCCC)CCCC`, the Potency entry is “inactive”.
Turning to `C[C@]12CC[C@@H]3c4ccc(O)cc4CC[C@H]3[C@@H]1CC[C@H]2O`, the Potency entry was “inactive”.
Consider `CCO[Si](C)(CCCOCC1CO1)OCC` (stereo not given), for which the Potency entry is “inactive”.
The same measure, in the same setting: the result for `CC(=O)O[Si](C)(OC(C)=O)OC(C)=O` reads “inactive”; that for `FC(F)(F)C(F)(F)C(F)(F)C(F)(F)CCI`, “inactive”; that for `Cn1ccnc1`, “inactive”.
With `CC(=O)CC(C)=O`, the Potency result was “inactive”.
For the compound `CC(=O)N1CCN(c2ccc(OC[C@H]3CO[C@](Cn4ccnc4)(c4ccc(Cl)cc4Cl)O3)cc2)CC1`, the Potency is 31.7 µM (active).
As for `C=C(C)C1CC=C(C)C(OC(C)=O)C1` (stereo not given), the Potency result was “inactive”.
As for `c1cc(C(c2ccc(OCC3CO3)cc2)c2ccc(OCC3CO3)cc2)ccc1OCC1CO1` (stereo not given), the Potency result was “inactive”.
Same read-out and setting: the result for `CCCCCCC(C)(C)C(=O)O` reads “inactive”.
As for `N[C@@H](COP(=O)(O)O)C(=O)O`, the activity change, negative = inhibition is 4.21% [at 23.8 µM].
Turning to `CSc1cnc(C)cn1`, the Potency entry is “inactive”.
Take `Nc1ccc(S(=O)(=O)NC(=O)c2ccccc2)cc1`: the Potency entry is “inactive”.
For the compound `Nc1nc(-c2ccc([N+](=O)[O-])cc2)cs1`, the Potency entry was “inactive”.
With `C=C1CC[C@H](O)C/C1=C\C=C1/CCC[C@]2(C)[C@@H]([C@H](C)CCCC(C)C)CC[C@@H]12`, the Potency entry is “inactive”.
On to `Oc1ccc2c(c1)CCC2`, for which the Potency result is “inactive”.
Take `O=C1OCCO1`: the Potency result was “inactive”.
With `ClCCl`, the Potency entry was “inactive”.
